In PubChem BioAssay (NCI):
This is part of a sample that, as a whole, favours compounds with a hit. Of some 79,000 tested, about 15% had one in any assay. Unmarked numbers belong to inactive results. The source made the active and inactive calls. Cut-off read from the data, not from the text of the source: active = growth inhibition above about 70%; inactive = the rest.

Assays:
[1] = NCI Yeast Anticancer Drug Screen. Data for the rad50 strain (AID 155);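 note: 0% = growth of vehicle-only cultures of the same strain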; conditions: S. cerevisiae rad50 strain growth inhibition, hits give high values
In short: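 Inhibition values express reduced yeast growth in compound-treated cultures relative to vehicle-treated controls.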

[2] = NCI Yeast Anticancer Drug Screen. Data for the mec2-1 strain (AID 157); conditions: S. cerevisiae mec2-1 strain, hits give high values
In short: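 Compounds were applied to mec2-1 yeast cells. Their growth was then compared with that of vehicle-treated cultures to give growth inhibition.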

[3] = NCI Yeast Anticancer Drug Screen. Data for the sgs1 mgt1 strain (AID 161);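 note: 0% = growth of cultures given vehicle only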; conditions: S. cerevisiae sgs1 mgt1 strain, hits give high values
In short: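 This yeast growth screen uses a strain with defined DNA-repair lesions; compound-treated growth is compared with vehicle-treated growth.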

[4] = NCI Yeast Anticancer Drug Screen. Data for the cln2 rad14 strain (AID 165);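 note: 0% = growth equal to vehicle treated cultures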; conditions: S. cerevisiae cln2 rad14 strain, hits give high values
In short: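 Strain: cln2 rad14 yeast, altered in cell cycle control and DNA damage repair. Read-out: growth inhibition vs vehicle.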

[5] = NCI Yeast Anticancer Drug Screen. Data for the bub3 strain (AID 167); conditions: S. cerevisiae bub3 mutant strain, hits give high values
In short: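 Steps: expose the mutant yeast strain to compound; grow alongside vehicle-treated cultures; measure growth; express inhibition against the vehicle cultures.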

[6] = NCI Yeast Anticancer Drug Screen. Data for the mlh1 rad18 strain (AID 175); conditions: S. cerevisiae mlh1 rad18 strain growth inhibition, hits give high values
In short: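 A repair-deficient yeast strain is exposed to test compound, and growth is scored relative to vehicle-treated controls.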

[7] = at 5.0 µM (retest, dose inferred, filed as 0.5)
[8] = at 50.0 µM (retest, dose inferred, filed as 5.0)

Row | Structure (SMILES) | growth inhibition [1, 7] | growth inhibition [1, 8] | growth inhibition ([1]; at 50.0 µM) | growth inhibition [2, 7] | growth inhibition [2, 8] | growth inhibition ([2]; at 50.0 µM) | growth inhibition [3, 7] | growth inhibition [3, 8] | growth inhibition ([3]; at 50.0 µM) | growth inhibition [4, 7] | growth inhibition [4, 8] | growth inhibition ([4]; at 50.0 µM) | growth inhibition [5, 7] | growth inhibition [5, 8] | growth inhibition ([5]; at 50.0 µM) | growth inhibition [6, 7] | growth inhibition [6, 8] | growth inhibition ([6]; at 50.0 µM)
1 | Nc1ccc2c(SCCSc3c4ccccc4nc4cc(N)ccc34)c3ccccc3nc2c1 | 25% | 81% (active) | 56% | 20% | 62% | 33% | 28% | 76% (active) | 52.6% | 6% | 28% | -8.65% | 1% | -14% | -6.05% | 23% | 46% | 29.9%
2 | CCOC(=O)NC(c1ccc(C(NC(=O)OCC)P(=O)(O)NC23CC4CC(CC(C4)C2)C3)cc1)P(=O)(O)NC12CC3CC(CC(C3)C1)C2 (configuration not stated) | -8% | -6% | 60.4% | 5% | -10% | 84.2% (active) | -8% | -24% | 81% (active) | -30% | -2% | 71.8% (active) | 13% | -7% | 91% (active) | -31% | -21% | 76.4% (active)
3 | COc1ccc(C2=C(Cl)C(=O)N(c3ccc(OC)cc3OC)C(=O)C2(Cl)Cl)cc1 | 4% | 42% | 74.5% (active) | -9% | 36% | 89.9% (active) | 5% | 54% | 70.8% (active) | -9% | 25% | 44.5% | -5% | 28% | 56.5% | 3% | 8% | 79.8% (active)
4 | CCCCCCCCCN(CCCCCCCCC)CC(O)c1cc2c(c3ccccc13)CCCC2 (configuration not stated) | 9% | 93% (active) | 99% (active) | 38% | 96% (active) | 91% (active) | 53% | 97% (active) | 99% (active) | 7% | 90% (active) | 98.9% (active) | 11% | 93% (active) | 95.8% (active) | 46% | 95% (active) | 98.8% (active)
5 | CC(C)OC(=O)c1cc([N+](=O)[O-])cc([N+](=O)[O-])c1Sc1ncnc2nc[nH]c12 | 49% | 54% | 14.2% | 11% | 49% | 15.5% | 44% | 83% (active) | 20.9% | 44% | 57% | 65.8% | 45% | 79% (active) | 24.7% | 35% | 42% | 66.8%
6 | CN(C)c1ccc2c(c1)Cc1cc(NC(=O)/C=C/C(=O)O)ccc1-2 | -31% | -21% | -6.7% | -10% | -19% | -2.05% | -13% | 12% | -8.55% | -5% | 6% | -5.6% | 2% | -3% | -10.7% | -2% | 7% | -4.7%
7 | COC(=O)C([NH-])c1ccccc1.COC(=O)C([NH-])c1ccccc1.[Cl][Pt+2][Cl] (configuration not stated) | 16% | 81% (active) | 69% | 11% | 37% | 46.9% | 39% | 76% (active) | 76.3% (active) | 0% | 43% | 58% | 5% | 27% | 30.2% | 21% | 60% | 76.7% (active)
8 | COc1ccc(C(=O)Cc2nc3nnc(NC(=O)Nc4ccc(Cl)cc4)n3nc2CC(=O)c2ccc(OC)cc2)cc1 | 2% | 96% (active) | 93.1% (active) | 7% | 98% (active) | 94.9% (active) | 1% | 98% (active) | 94.8% (active) | -1% | 97% (active) | 93.5% (active) | 7% | 98% (active) | 96.2% (active) | 4% | 97% (active) | 95.1% (active)
9 | O=C(Nc1c(Cl)cccc1Cl)OCCOc1ccc(Cl)cc1Cl | 44% | 73% (active) | 88.5% (active) | 36% | 57% | 90.8% (active) | 47% | 58% | 91.2% (active) | 34% | 61% | 88.2% (active) | 38% | 71% (active) | 90.7% (active) | 55% | 80% (active) | 90% (active)
